One assay concerns the target SCN4A. As to the kind of experiment: pooled miR-30 sensor sort-seq; sequence = guide strand. Conditions: shRNA.
Sequence TAGTCCTGTGTCATGAGGCGGA yielded a sensor-assay potency score (higher = more potent) of -0.484.
TTGAGCACGATGCAGATGGTGA had a sensor-assay potency score (higher = more potent) of -0.925.
Same read-out and setting: the result for TTGTAGTCAGCTGTGCTGCAGA reads -0.246; that for TTGATGCAGTAGTAGAACTTGC, -0.382; that for TGCAGTAGTAGAACTTGCCGGC, 0.0253.
On the same count and under the same terms, in the case of TTCAGAACCATCTCTGCTGTGA it was 0.403; in that of TACTCCACATTCTTGGACCAGG, -1.18; in that of TGCTCGACAATCTTGAAGCAGG, -1.33.
On the same count and under the same terms, the result for TTGATGAGCATGTTCAGCGTTG reads -0.377.

Another assay has as its target SDHAF1. The assay is described as above. Conditions: shRNA.
Sequence TACTCGATGCGCAGCACGTCGG had a sensor-assay potency score (higher = more potent) of -1.32.
The same measure, in the same setting: the result for TACAGGCTCAGAACCTGCCTCT reads -0.402.
For the sequence TCCTTGGACTGTCGCCGTCGTC, the sensor-assay potency score (higher = more potent) was -1.69.
As for TCGATGCGCAGCACGTCGGACC, the sensor-assay potency score (higher = more potent) is -1.24.
In turn, ATGCGCAGCACGTCGGACCGCG showed a sensor-assay potency score (higher = more potent) of -1.11.
As to TCGTGGGGGTTCCTTGGACTGT, the sensor-assay potency score (higher = more potent) is -2.02.
On the same count and under the same terms, in the case of ATGCTGCCGGAACTCTGCCCGC it was -1.77; in that of TGCGCAGCACGTCGGACCGCGG, -1.5.
For the sequence ACTGTCGCCGTCGTCAGGCTGG, the sensor-assay potency score (higher = more potent) is -1.04.
Still for that read-out and setting: in the case of TGGACTGTCGCCGTCGTCAGGC it was -0.932.
The same measure, in the same setting: the result for TGTCGCCGTCGTCAGGCTGGGA reads -1.53.
Same read-out and setting: the result for TTGGACTGTCGCCGTCGTCAGG reads -1.17.

Source of the values: the OligoGym collection.
Note: reference of the scale not given here.
